PubChem BioAssay (NCATS)
Results filed as inconclusive are left out. The source made the active and inactive calls. The call rests on the fitted dose curve; in most records, active means well fitted inhibition curve with a large enough effect; inconclusive means small, poorly fitted or top-dose-only effect; inactive means flat fitted curve, though single readings scatter.

The compounds below were run on KB-3-1 (assay: Cytotoxic Profiling of Annotated Libraries Using Quantitative High-Throughput Screening (AID 1296008; further: nearly all actives have a fitted effect of over 60% in size)). Conditions: Five cell lines viability, CellTiter-Glo ATP luminescence, 48-72 h; max response: active compounds read low.
In short: (§1)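 Cells exposed to compounds for 48 or 72 hr at 37 degrees Celsius. Viability read as ATP-coupled luminescence with CellTiter-Glo after 10 min at room temperature.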
On the % scale 0 is the no-effect control and ±100 the full control effect.

Compound	outcome	max response
C[C@H]1[C@H](C)CC[C@]2(C(=O)O)CC[C@]3(C)C(=CC[C@@H]4[C@@]5(C)C[C@@H](O)[C@H](O)[C@@](C)(CO)[C@@H]5CC[C@]43C)[C@H]12	inactive	–
CC(C)C1=CC2=CCC3[C@](C)(CCC[C@@]3(C)C(=O)O)C2CC1O (stereo partly drawn)	inactive	–
C[C@@H]1O[C@@H](O[C@H]2[C@H](O)[C@@H](C(=O)O)O[C@@H](O[C@H]3CC[C@@]4(C)C(CC[C@]5(C)C4CC=C4C6CC(C)(C)CC[C@]6(C(=O)O)CC[C@]45C)C3(C)C)[C@@H]2O[C@@H]2O[C@H](CO)[C@@H](O)[C@H](O)[C@H]2O)[C@H](O)[C@H](O)[C@H]1O (stereo partly drawn)	inactive	–
O=S(=O)(NC1CCNCC1)c1cc(S(=O)(=O)c2ccccc2)ccc1C(F)(F)F	–	3.12% (inactive)
CC(=O)O[C@H]1[C@H](C)[C@@H](O)[C@H]2[C@@H]1C=C(C(=O)O)[C@H]1C[C@@H]3[C@H]([C@H]21)[C@H]1C(=O)O[C@@H]2CC[C@@]3(C)O[C@]1(O)[C@@H]2C	–	7.8% (inactive)
C/C=C(\C)C(=O)O[C@H]1[C@H](O)[C@]2(COC(C)=O)[C@H](O)C[C@]3(C)C(=CCC4[C@@]5(C)CC[C@H](O[C@@H]6O[C@H](C(=O)O)[C@@H](O[C@@H]7O[C@H](CO)[C@@H](O)[C@H](O)[C@H]7O)[C@H](O)[C@H]6O[C@@H]6O[C@H](CO)[C@@H](O)[C@H](O)[C@H]6O)[C@](C)(CO)C5CC[C@]43C)[C@@H]2CC1(C)C (stereo partly drawn)	inactive	–
COc1cc(C2Oc3c(OC)cc(CCCO[C@@H]4O[C@H](CO)[C@@H](O)[C@H](O)[C@H]4O)cc3C2CO)ccc1O (stereo partly drawn)	–	1.37% (inactive)
CC1=C(C)C(=O)OC(C(C)C2C(O)CC3C4C5OC5C5(O)CC(OC6OC(CO)C(O)C(O)C6O)CC(O)C5(C)C4CCC32C)C1 (stereo not drawn)	–	0.502% (inactive)
CC(C)c1cc2c(c(O)c1O[C@@H]1O[C@H](CO)[C@@H](O)[C@H](O)[C@H]1O)CC1(O)CCC(O)C(C)(C)C1CC2 (stereo partly drawn)	–	2.46% (inactive)

The compounds below were run on NIH3T3 in the same assay as above. Conditions: Five cell lines viability, CellTiter-Glo ATP luminescence, 48-72 h; max response: active compounds read low.
In short: as §1

Compound	max response	outcome
CC1(C)C[C@H]2C3=CCC4[C@@]5(C)CC[C@H](O[C@H]6O[C@H](C(=O)O)[C@@H](O)[C@H](O)[C@H]6O[C@H]6O[C@H](CO)[C@@H](O)[C@H](O)[C@H]6O[C@@H]6O[C@H](CO)[C@@H](O)[C@H](O)[C@H]6O)[C@](C)(CO)C5CC[C@@]4(C)[C@]3(C)CC[C@@]2(C)[C@H](O[C@@H]2OC[C@H](O)[C@H](OC3O[C@H](CO)[C@@H](O)[C@H](O)[C@H]3O)[C@H]2O)[C@@H]1O (stereo partly drawn)	4.34% (inactive)	–
COc1cc(C[C@H]2COC(=O)[C@@H]2Cc2ccc(O)c(OC)c2)ccc1O	–	inactive
O=C(OCc1cccc(O)c1O[C@@H]1O[C@H](CO)[C@@H](O)[C@H](O)[C@H]1O)C1(O)C(=O)C2C=CC1C1C=CC(=O)C(O)(C(=O)OCc3cccc(O)c3O[C@@H]3O[C@H](CO)[C@@H](O)[C@H](O)[C@H]3O)C21 (stereo partly drawn)	3.82% (inactive)	–
CC(=O)NC(CCC(=O)O)C(=O)NCCc1ccc(O)cc1 (stereo not drawn)	–	inactive
CC(=O)O[C@@H]1C[C@]2(C)[C@@]3(CCC4[C@@]5(C)CC[C@H](O[C@@H]6O[C@H](C(=O)O)[C@@H](O)[C@H](O[C@@H]7O[C@H](CO)[C@H](O)[C@H](O)[C@H]7O[C@@H]7O[C@@H](C)[C@H](O)[C@@H](O)[C@H]7O[C@@H]7OC[C@](O)(CO)[C@H]7O)[C@H]6O[C@@H]6O[C@H](CO)[C@H](O)[C@H](O)[C@H]6O)C(C)(C)C5CC[C@]42C)O[C@@H](O)[C@]12C3CC(C)(C)[C@@H](OC(=O)/C=C/c1ccc(O)c(O)c1)[C@@H]2OC(=O)/C=C/c1ccccc1 (stereo partly drawn)	–	inactive
CC1CCC2C(C)(C)CC(C)(CO)C2(O)C1C(=O)O (stereo not drawn)	–	inactive
C=C1C[C@@]23CC[C@@H]4[C@](C)(C(=O)O)CCC[C@@]4(C)C2=CC[C@H]1C3	–	inactive
CCOc1nc2cccc(C(=O)O)c2n1Cc1ccc(-c2ccccc2-c2noc(=O)[nH]2)cc1	-8.35% (inactive)	–
C/C=C(\C)C(=O)OC[C@H]1O[C@H](O[C@H]2O[C@H](CO)[C@@H](OC(=O)/C(C)=C/C)[C@H](O)[C@H]2O[C@@H]2O[C@H](CO)[C@@H](O)[C@H](O)[C@H]2O)[C@H](O[C@@H]2O[C@H](CO)[C@@H](O)[C@H](O)[C@H]2O)[C@@H](O)[C@@H]1O	2.61% (inactive)	–
CCNC(=O)CCC/C=C\C[C@@H]1[C@@H](/C=C/C(O)CCc2ccccc2)[C@@H](O)C[C@@H]1O (stereo partly drawn)	–	inactive
C=C(C)C(=O)O[C@H]1C[C@@](C)(OC(C)=O)[C@@]2(O)CC[C@@](C)(O)[C@H](OC(C)=O)[C@@]23OC(=O)C(COC)=C13	–	inactive
CC(=O)O[C@@H]1[C@H]2[C@@H](OC(=O)c3ccccc3)[C@@H](C)C[C@]2(O)[C@H](OC(C)=O)[C@@]2(C)[C@@H]3CC(C)(C)C(=O)[C@]3(OC(C)=O)C[C@@]12C	4.53% (inactive)	–
C=CC(C)(CC/C=C(\C)CC/C=C(\C)CC(O)/C=C(\C)C(=O)O)O[C@@H]1O[C@H](CO)[C@@H](O)[C@H](O)[C@H]1O[C@@H]1O[C@H](CO)[C@@H](O)[C@H](O)[C@H]1O (stereo partly drawn)	–	inactive
C/C=C(\C)C(=O)O[C@@H](C)[C@H]1CC[C@]2(O)C3CCC4C[C@@H](OC5CC(OC)C(OC6CC(OC)C(OC7CC(OC)C(OC8OC(C)C(OC9OC(CO)C(O)C(O)C9O)C(OC)C8O)C(C)O7)C(C)O6)C(C)O5)CC[C@]4(C)C3[C@H](O)[C@@H](O)[C@]12C (stereo partly drawn)	–	inactive
CC1(C)CC(=O)N(CCCCN2CCN(c3ncccn3)CC2)C(=O)C1	–	inactive
C[C@@H]1CC[C@]2(C(=O)O)CC[C@]3(C)C(=CCC4[C@]5(C)C(CC[C@]43C)C(C)(C)[C@@H](O)[C@H](O)[C@@H]5O)C2[C@]1(C)O (stereo partly drawn)	-3.49% (inactive)	–
O=C(COc1ccc(Cl)cc1)NC1CCC(NC(=O)COc2ccc(Cl)cc2)CC1 (stereo not drawn)	-4.22% (inactive)	–
O=C(O)CCc1cccc(O[C@@H]2O[C@H](CO)[C@@H](O)[C@H](O)[C@H]2O)c1O	–	inactive
OC[C@H]1O[C@@H](OC(CCCCc2ccc(O)cc2)CCc2ccc(O)cc2)[C@H](O[C@@H]2OC[C@](O)(CO)[C@H]2O)[C@@H](O)[C@@H]1O (stereo partly drawn)	2.54% (inactive)	–
COc1cc2c(cc1OC)CN(C(=O)[C@@H](NCc1ccncc1)C(C)(C)C)CC2	–	inactive

Compound	max response	outcome
COc1ccc(/C=C/C(=O)O[C@@H]2[C@@H](O)[C@H](C)O[C@@H](OC3C4C=COC(O[C@@H]5O[C@H](CO)[C@@H](O)[C@H](O)[C@H]5O)C4C4(CO)OC34)[C@@H]2O)cc1OC (stereo partly drawn)	0.929% (inactive)	–
CC(=O)OCC1=C[C@H](O)[C@@H]2C(C(=O)O)=CO[C@@H](O[C@@H]3O[C@H](CO)[C@@H](O)[C@H](O)[C@H]3O)[C@H]12	–	inactive
COC(=O)[C@@]1(O)C=CC[C@@H]2[C@@]3(C)C[C@@H](c4ccoc4)OC(=O)[C@H]3CC[C@]21C	–	inactive
O=C(NCC(=O)N1CC[C@H](NC2CCC(O)(c3ccc(-c4ncccn4)cn3)CC2)C1)c1cccc(C(F)(F)F)c1 (stereo partly drawn)	3.11% (inactive)	–
CC1=CC(=O)C2C(C)(C)CCCC2(C)C12CCC1(COC(=O)C1)O2 (stereo not drawn)	-3.33% (inactive)	–
CC(C)(O)C1CCC2(C)C3C(O)C4C(C13)C42CO (stereo not drawn)	0.322% (inactive)	–
C[C@@H]1CC[C@]2(C)C(C[C@@H](O)[C@H](O)[C@]23CO3)[C@@]1(C)CCc1ccoc1 (stereo partly drawn)	-3.46% (inactive)	–
O=C(O)C[C@H]1CCC(=O)[C@@H]1C/C=C\CCOC1OC(CO)C(O)C(O)C1O (stereo partly drawn)	–	inactive
C=CCc1ccc(O[C@@H]2O[C@H](CO)[C@@H](O)[C@H](O)[C@H]2O)c(OC)c1	–	inactive
CC1OC(OC2C(O)C(C(=O)O)OC(OC3CCC4(C)C(CCC5(C)C4C=CC4=C6CC(C)(C)CC(O)C6(C)CCC45C)C3(C)C)C2OC2OCC(O)C(O)C2O)C(O)C(O)C1O (stereo not drawn)	–	inactive
C[C@H]1[C@H](C)CC[C@]2(C(=O)O)CC[C@]3(C)C(=CC[C@@H]4[C@@]5(C)C[C@@H](O)[C@H](O)[C@@](C)(CO)[C@@H]5CC[C@]43C)[C@H]12	4.85% (inactive)	–
CC(C)C1=CC2=CCC3[C@](C)(CCC[C@@]3(C)C(=O)O)C2CC1O (stereo partly drawn)	–	inactive
C[C@@H]1O[C@@H](O[C@H]2[C@H](O)[C@@H](C(=O)O)O[C@@H](O[C@H]3CC[C@@]4(C)C(CC[C@]5(C)C4CC=C4C6CC(C)(C)CC[C@]6(C(=O)O)CC[C@]45C)C3(C)C)[C@@H]2O[C@@H]2O[C@H](CO)[C@@H](O)[C@H](O)[C@H]2O)[C@H](O)[C@H](O)[C@H]1O (stereo partly drawn)	1.81% (inactive)	–
O=S(=O)(NC1CCNCC1)c1cc(S(=O)(=O)c2ccccc2)ccc1C(F)(F)F	–	inactive
CC(=O)O[C@H]1[C@H](C)[C@@H](O)[C@H]2[C@@H]1C=C(C(=O)O)[C@H]1C[C@@H]3[C@H]([C@H]21)[C@H]1C(=O)O[C@@H]2CC[C@@]3(C)O[C@]1(O)[C@@H]2C	–	inactive
C/C=C(\C)C(=O)O[C@H]1[C@H](O)[C@]2(COC(C)=O)[C@H](O)C[C@]3(C)C(=CCC4[C@@]5(C)CC[C@H](O[C@@H]6O[C@H](C(=O)O)[C@@H](O[C@@H]7O[C@H](CO)[C@@H](O)[C@H](O)[C@H]7O)[C@H](O)[C@H]6O[C@@H]6O[C@H](CO)[C@@H](O)[C@H](O)[C@H]6O)[C@](C)(CO)C5CC[C@]43C)[C@@H]2CC1(C)C (stereo partly drawn)	2.26% (inactive)	–
COc1cc(C2Oc3c(OC)cc(CCCO[C@@H]4O[C@H](CO)[C@@H](O)[C@H](O)[C@H]4O)cc3C2CO)ccc1O (stereo partly drawn)	3.22% (inactive)	–
CC1=C(C)C(=O)OC(C(C)C2C(O)CC3C4C5OC5C5(O)CC(OC6OC(CO)C(O)C(O)C6O)CC(O)C5(C)C4CCC32C)C1 (stereo not drawn)	-0.676% (inactive)	–
CC(C)c1cc2c(c(O)c1O[C@@H]1O[C@H](CO)[C@@H](O)[C@H](O)[C@H]1O)CC1(O)CCC(O)C(C)(C)C1CC2 (stereo partly drawn)	0.487% (inactive)	–
